biological target: ELF4 (Homo sapiens, UniProt Q99607 1-663); assay: DAPPL (digital affinity profiling via proximity ligation, sequencing); 10 mM Tris-HCl pH 7.5, 50 mM NaCl, 1 mM DTT, 4% glycerol, room temperature, 30 min; GST-TFs on glutathione beads, 16-mer random dsDNA library, 0.1% formaldehyde crosslink after washing; high values mean tight binding; settings: protein: recombinant; tags: N-terminal GST; dsDNA, one strand shown
Summary of the method: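 Human transcription factors fused to GST were expressed in yeast, captured on glutathione beads, given DNA barcodes and pooled with a GST-only negative control. Pools were incubated with 200 nmole of a 16-mer random double-stranded DNA library in Tris/NaCl/DTT/glycerol buffer at room temperature for 30 min. They were then washed, crosslinked with 0.1% formaldehyde, proximity-ligated (BsaI/T4 ligase, 1 h, 37 °C), PCR-amplified and sequenced on an Illumina NextSeq500. Binding signal is each 6-mer's read frequency for a factor divided by its frequency for the GST control.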

Sequence of ELF4 (Q99607 whole entry, the tested form may be a part): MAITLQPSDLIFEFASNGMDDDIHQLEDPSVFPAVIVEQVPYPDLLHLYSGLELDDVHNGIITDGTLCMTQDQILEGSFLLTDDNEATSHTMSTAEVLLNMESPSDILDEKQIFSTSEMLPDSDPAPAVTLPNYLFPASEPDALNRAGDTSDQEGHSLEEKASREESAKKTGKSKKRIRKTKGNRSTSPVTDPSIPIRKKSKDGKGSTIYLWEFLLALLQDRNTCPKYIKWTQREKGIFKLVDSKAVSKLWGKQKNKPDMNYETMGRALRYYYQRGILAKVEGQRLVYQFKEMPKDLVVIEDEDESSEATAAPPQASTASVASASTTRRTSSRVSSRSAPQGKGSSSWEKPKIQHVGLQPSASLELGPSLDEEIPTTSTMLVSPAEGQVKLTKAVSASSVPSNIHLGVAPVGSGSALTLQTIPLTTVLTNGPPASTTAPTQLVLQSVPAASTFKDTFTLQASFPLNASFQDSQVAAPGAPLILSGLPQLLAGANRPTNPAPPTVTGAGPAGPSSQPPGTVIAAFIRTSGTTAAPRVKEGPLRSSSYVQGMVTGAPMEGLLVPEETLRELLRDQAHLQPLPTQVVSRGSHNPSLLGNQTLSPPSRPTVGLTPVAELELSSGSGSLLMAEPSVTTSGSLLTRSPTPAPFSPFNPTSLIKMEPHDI

Sequence | binding signal
TGGACC | 1.06 fold enrichment (6-mer frequency, TF over GST control)
TGCTGC | 1.16 fold enrichment (6-mer frequency, TF over GST control)
CCACAC | 1.1 fold enrichment (6-mer frequency, TF over GST control)
CGGCCT | 1.12 fold enrichment (6-mer frequency, TF over GST control)
GCCCAC | 1.18 fold enrichment (6-mer frequency, TF over GST control)
TTGGTC | 1.13 fold enrichment (6-mer frequency, TF over GST control)
CATCCA | 1.02 fold enrichment (6-mer frequency, TF over GST control)
TTGCCG | 1.12 fold enrichment (6-mer frequency, TF over GST control)
TGGTCA | 1.06 fold enrichment (6-mer frequency, TF over GST control)
AGCAAC | 1.1 fold enrichment (6-mer frequency, TF over GST control)
AAAGCG | 1.11 fold enrichment (6-mer frequency, TF over GST control)
GGGTTC | 1.12 fold enrichment (6-mer frequency, TF over GST control)
CATACG | 1.03 fold enrichment (6-mer frequency, TF over GST control)
CCGATG | 1.14 fold enrichment (6-mer frequency, TF over GST control)
ATGCCG | 1.19 fold enrichment (6-mer frequency, TF over GST control)
CCACCT | 1.15 fold enrichment (6-mer frequency, TF over GST control)
GCGCGC | 1.08 fold enrichment (6-mer frequency, TF over GST control)
CGCCCG | 1.11 fold enrichment (6-mer frequency, TF over GST control)
TCAACA | 1.07 fold enrichment (6-mer frequency, TF over GST control)

Sequence | binding signal
ACCACA | 1.11 fold enrichment (6-mer frequency, TF over GST control)
GTCCCA | 1.13 fold enrichment (6-mer frequency, TF over GST control)
TGGTGC | 1.07 fold enrichment (6-mer frequency, TF over GST control)
ACATGG | 1.21 fold enrichment (6-mer frequency, TF over GST control)
GTCTTG | 1.06 fold enrichment (6-mer frequency, TF over GST control)
ATGGTG | 1.14 fold enrichment (6-mer frequency, TF over GST control)
ACCACC | 1.14 fold enrichment (6-mer frequency, TF over GST control)
TGCCAA | 1.12 fold enrichment (6-mer frequency, TF over GST control)
GCTGCC | 1.06 fold enrichment (6-mer frequency, TF over GST control)
GCCCCA | 1.07 fold enrichment (6-mer frequency, TF over GST control)
CCGCTG | 1.06 fold enrichment (6-mer frequency, TF over GST control)
ACGTTG | 1.13 fold enrichment (6-mer frequency, TF over GST control)
CCATGC | 1.08 fold enrichment (6-mer frequency, TF over GST control)
GTTGAT | 1.15 fold enrichment (6-mer frequency, TF over GST control)
AAGGGT | 1.01 fold enrichment (6-mer frequency, TF over GST control)
GTCTAC | 1.09 fold enrichment (6-mer frequency, TF over GST control)
CATCGC | 1.13 fold enrichment (6-mer frequency, TF over GST control)
AAGGCA | 1.03 fold enrichment (6-mer frequency, TF over GST control)
GGTTTT | 1.15 fold enrichment (6-mer frequency, TF over GST control)

From PMC7862700, “An all-to-all approach to the identification of sequence-specific readers for epigenetic DNA modifications on cytosine”
